Cruzain Triton: inhibitors of Trypanosoma cruzi cruzain with detergent; P25779; purified cruzain, Z-FR-AMC fluorescence, 0.01% Triton; Potency, µM, inactives show max response, negative = inhibition, usual class: inhibitors; 200,000 compounds, 0.43% hits; AID 1478;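 also: plate controls were neutral wells for no effect and buffer without enzyme for full effect; nearly all actives have a fitted effect of over 40% in size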
Target sequence (P25779 123-467 limits assumed): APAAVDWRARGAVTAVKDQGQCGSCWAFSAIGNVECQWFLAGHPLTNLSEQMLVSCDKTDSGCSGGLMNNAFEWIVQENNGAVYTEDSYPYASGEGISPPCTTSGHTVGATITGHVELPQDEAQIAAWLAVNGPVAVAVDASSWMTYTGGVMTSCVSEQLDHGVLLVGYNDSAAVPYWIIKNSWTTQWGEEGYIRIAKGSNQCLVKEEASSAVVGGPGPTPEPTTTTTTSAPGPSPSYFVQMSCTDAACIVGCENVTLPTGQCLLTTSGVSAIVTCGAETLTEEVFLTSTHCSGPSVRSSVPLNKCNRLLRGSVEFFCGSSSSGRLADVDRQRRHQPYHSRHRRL
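Steps: dispense cruzain (1.5 nM final) in acetate buffer pH 5.5 with DTT and 0.01% Triton X-100; pin-transfer compounds; incubate 15 min RT; add Z-FR-AMC (2 uM final); read fluorescence every 30 s, using the 60 s intensity change.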
NS1 function inh: blocks influenza NS1 protein function; Potency, µM (doses to about 46.1 µM), for inactives: at the highest dose activity, positive = more growth; 270,000 compounds, 0.4% hits; AID 2326; calls by dose curve; also: actives are rising curves; nearly all actives have a fitted effect of over 50% in size
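S. cerevisiae expressing influenza A NS1, grown in glucose, washed, then diluted 1:100 into pH 6.0 -URA galactose medium with 23 nl compound. Growth recovery read as OD600; NS1-free strain serves as control.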
Cruzain noTriton: cruzain (T. cruzi) inhibition without detergent | purified cruzain, Z-FR-AMC fluorescence, no detergent | P25779 | AID 1476 | Potency, µM, for the others: max response, negative = inhibition, hits mostly inhibitors | 200,000 compounds, 2.3% hits;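 also: plate controls were enzyme without inhibitor for no effect and buffer without enzyme for full effect; nearly all actives have a fitted effect of over 40% in size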
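Purified cruzain at 1.5 nM, pre-incubated 15 min with compound at room temperature in 100 mM sodium acetate pH 5.5, 5 mM DTT, 0.00005% Triton X-100. Reaction started with 2 uM Z-FR-AMC; AMC fluorescence increase over 60 s gives rate.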
Starred values were filed as active, the others as inactive; ? = inconclusive; · = no result given. Shown is part of a subset that was picked to be rich in hits. Unless noted, calls follow the shape of the dose curve; as a rule, active = well fitted curve in the direction sought with a large enough effect; inconclusive = small, poorly fitted or top-dose-only effect, or another doubt; inactive = no such curve, though single readings can be large; an effect the other way counts as inactive or inconclusive. Potency is read from the fitted curve at half-maximal effect.

SMILES	Cruzain Triton	NS1 function inh	Cruzain noTriton
N#Cc1c[nH]n2c(NC3CCCCC3)c(-c3ccccc3F)nc12	-2.1%	·	-1.5%
NC(N)=Nc1ccc(-c2ccc(N=C(N)N)cc2)cc1	3.3%	-0.5%	-2.0%
CNc1oc(-c2ccc(Cl)cc2)nc1P(=O)(c1ccccc1)c1ccccc1	12.6µM*	8.7%	?
O=C(CSc1nncn1-c1ccccc1)Nc1cc(Cl)cc(Cl)c1	-2.0%	0.6%	25.1µM*
CCOC(=O)c1noc2ncnc(N3CCN(c4cccc(Cl)c4)CC3)c12	-8.4%	·	-14.4%
Cc1cc(C)c(Cn2c(C(O)c3ccccc3)nc3ccccc32)c(C)c1 (stereo not drawn)	1.4%	·	?
CC(=O)N1CCC2(CC1)CN(c1ccccn1)C2	0.6%	·	-15.3%
CC(=O)c1cccc(NC(=O)C(Cc2ccccc2)NS(=O)(=O)c2ccc(Br)s2)c1 (stereo not drawn)	-0.4%	·	19.5%
Cc1cc(Br)c(OCc2ccc(C(=O)N/N=C3\CC(=O)CC(C)(C)C3)cc2)c(Br)c1	-1.0%	9.0%	10µM*
Cc1ccc(NC(=O)c2ccc(OC(=O)C(C)Oc3ccc(Cl)cc3C)cc2)cc1 (stereo not drawn)	1.6%	14.0%	7.94µM*
Cc1ccccc1NC(=O)COC(=O)CNC(=O)c1sc2ccccc2c1Cl	7.94µM*	-6.5%	3.16µM*
Cc1ccc2c(c1)nc(NCCCO)n2C	8.5%	0.8%	2.0%
CC(OC(=O)c1c2c(nc3ccccc13)/C(=C\c1ccc3c(c1)OCO3)CCC2)C(=O)Nc1ccc(S(N)(=O)=O)cc1 (stereo not drawn)	-0.2%	11.2µM*	15.8µM*
Cc1nn(C)c2c1c(-c1ccccc1)cc(=O)n2Cc1ccccc1C#N	-3.0%	·	12.0%
Cn1c(=O)c2[nH]c([C@@H]3CC(=O)C[C@H](c4nc5c([nH]4)c(=O)n(C)c(=O)n5C)N3)nc2n(C)c1=O	3.3%	-5.4%	3.1%
Cc1ccc(C(C)C)c(OCC(=O)N/N=C2\CC(=O)CC(C)(C)C2)c1	·	12.0%	·
O=S(=O)(Nc1cc(Sc2cccc3cccnc23)c(O)c2ccccc12)c1ccccc1	0.3%	1.2%	3.16µM*
CCOc1ccc(Nc2oc(-c3ccc(Cl)cc3)nc2C#N)cc1	1.7%	-2.9%	?
O=C(COC(=O)CNC(=O)c1sc2ccccc2c1Cl)Nc1c(Cl)cc(Cl)cc1Cl	25.1µM*	15.5%	?
CC1=NN2C(=N)/C(=C\c3cc(C)n(-c4cccc(C)c4)c3C)C(=O)N=C2S1	·	13.1%	·
O=C(O)COc1ccccc1/C=C1\SC(=Nc2ccc(F)cc2)N(c2ccc(F)cc2)C1=O	·	13.2%	·
CN(C)c1ncnc2ccc(-c3ccc4c(c3)OCO4)cc12	-9.9%	·	-9.8%
COc1ccccc1NC(=O)NC1(C(=O)N2CCCCC2)CCCCC1	·	-10.6%	·
Cc1nnc(N/N=C\c2ccc(-c3ccccc3[N+](=O)[O-])o2)n1N	14.1µM*	-41.0%	12.6µM*
COC(=O)CS(=O)(=O)c1nc2ccccc2nc1N1CCCCC1	-6.8%	·	-17.2%
SMILES	Cruzain Triton	NS1 function inh	Cruzain noTriton
O=C(CCc1ccc(S(=O)(=O)N2CCCCC2)cc1)c1nnc(-c2ccccc2)o1	-3.4%	-2.5%	25.1µM*
CCCCN(CC)CCNS(=O)(=O)c1cccc2cccnc12	·	-1.3%	·
CCCCC(=O)N/N=C/c1ccc(-c2ccc([N+](=O)[O-])cc2)o1	·	-3.4%	·
COc1ccc(OC)c(NC(=O)c2cnc(Nc3ccc(C)c(Cl)c3)c3ccccc23)c1	-4.1%	·	6.31µM*
COc1ccccc1NC(=O)c1c(NC(=O)c2ccco2)sc2c1CCC2	-5.0%	?	7.94µM*
CN(C)S(=O)(=O)c1ccc(C(=O)Nc2nc(-c3cc4ccccc4o3)cs2)cc1	-7.0%	5.0%	?
CSSC	0.7%	·	-4.8%
C[C@@]12C=Cc3occc3C1CC[C@@]13C[C@@H](CCC12)[C@@](O)(CO)C3 (stereo partly drawn)	1.2%	·	-1.2%
CCCCNC(=O)c1ccc2c(=O)n(Cc3ccc(OC)cc3)c(=O)[nH]c2c1	-0.1%	·	2.7%
CCOc1ccc(S(=O)(=O)N2CCc3ccccc3C2)cc1	-0.1%	9.8%	-14.7%
CCCSc1oc(-c2ccco2)nc1S(=O)(=O)c1ccc(Cl)cc1	-25.5%	·	1.3%
COc1ccccc1C1CC(c2cccs2)=NN1C(=O)CCC(=O)O (stereo not drawn)	·	3.8%	·
Oc1ccc(-c2sc(Nc3ccccc3)n[n+]2-c2ccc(F)cc2)cc1	·	1.2%	·
Cc1ccc([N+](=O)[O-])cc1C	0.5%	·	5.5%
O=C(CSc1oc(-c2ccco2)nc1S(=O)(=O)c1ccc(Br)cc1)c1ccc(Cl)cc1	-5.3%	·	20µM*
Cc1ccccc1-c1nc(-c2ccc(NC(=O)c3cccs3)cc2)no1	3.1%	-21.8%	?
CCCCCn1c(CCNC(=O)c2cccc(C)c2)nc2ccccc21	12.6µM*	·	5.9%
O=C(CC1S/C(=N/N=C/c2cccs2)NC1=O)Nc1ccc(Cl)cc1 (stereo not drawn)	-1.9%	15.0%	-26.7%
CC(=O)N[C@@H](c1ccccc1)[C@]1(C)C[C@H]1[C@@H](C)C(=O)Nc1ccc2ccccc2c1	-1.6%	·	?
CC(NCc1ccc(S(N)(=O)=O)cc1)C(=O)N1CCc2ccccc21 (stereo not drawn)	·	14.3%	·
COc1ccc(S(=O)(=O)N2CCC(C(=O)N3CCOCC3)CC2)cc1	-2.2%	-14.7%	7.9%
COc1ccc(CNC(=O)Nc2cccc(Cl)c2)cc1	·	1.0%	·
Cc1ccc(NC(=O)N2N=C(c3ccc(F)cc3)CC2c2ccc(F)cc2)cc1 (stereo not drawn)	1.4%	13.8%	1.26µM*
Cc1ccc(Nc2ncc(C(=O)NCCCN3CCN(C)CC3)c3ccccc23)cc1Cl	·	0.2%	·
CCCCCCCCCCCCC/C=C/[C@@H](O)[C@H](CO)NCCCCCCCC	4.3%	·	-1.7%
SMILES	Cruzain Triton	NS1 function inh	Cruzain noTriton
CCSc1nc2c([nH]c3ccccc32)c(=O)n1-c1cccc(OC)c1	-7.9%	·	3.2%
Clc1ccc(OCCSCc2nc3ccccc3[nH]2)cc1	?	-35.7%	25.1µM*
Clc1ccc2[nH]c3c(NCCN4CCOCC4)ncnc3c2c1	14.1µM*	-0.8%	15.8µM*
Cc1cc(Nc2ccccc2F)n2nc(-c3ccccc3)nc2n1	-1.7%	·	10.5%
COc1ccc(S(=O)(=O)n2nc(C)c(S(=O)(=O)N3CCCCCC3)c2C)cc1C	-1.7%	·	6.3%
CC(=O)c1cccc(NC(=O)C(OC(=O)/C=C/c2ccc3c(c2)OCO3)c2ccccc2)c1 (stereo not drawn)	1.6%	8.1%	10µM*
Cc1sc(NC(=O)CSc2nnc(C(C)C)n2C)c(C#N)c1C	-1.0%	1.9%	4.0%
N#CC(C#N)=NNc1ccc(OC(F)(F)F)cc1	?	·	3.5%
O=C(CC1S/C(=N/N=C/c2c[nH]c3ccc(OCc4ccccc4)cc23)NC1=O)Nc1ccccc1 (stereo not drawn)	-3.5%	2.7%	6.31µM*
COc1cc(C)cc(OC)c1/C=C\C(=O)O	1.0%	-8.3%	6.6%
